Sampled rows, rich in hits. Any-hit rate of the full collection: about 4%.
Wnt act: Wnt/beta-catenin pathway activators, primary screen, cell-based, plate reader, single point; Wnt/beta-catenin reporter cell assay, activator; activation, % at 9.35 µM; actives 1.2% (n = 300,000); AID 743398, 2014; in the data active = activation above about 30%, passing the limit was not always enough; inconclusive = no clear call, values can overlap the other calls;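 also: 0% = neutral control wells and 100% = positive control wells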
esBAF inh: Bmi1 luciferase reporter increase in mESCs, primary screen, esBAF inhibitor project, mouse ES cells, Bmi1 luciferase knock-in, single point. 24 h; 100% = twice the neutral-well signal. reporter increase, % at 12.5 µM. actives 2% (n = 350,000); in the data active = activation above about 40%; inconclusive = no clear call, values can overlap the other calls;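 also: 0% = median of the plate's neutral control wells and 100% = double that signal; a rise in the Bmi1 reporter signal indicates esBAF inhibition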
MITF TRPM1 inh: inhibitors of MITF-dependent TRPM1 promoter reporter, primary screen, cell-based, SK-MEL-5, single point, luciferase; inhibition, % at 12.5 µM; actives 0.83% (n = 330,000); SK-MEL-5 TRPM1 promoter luciferase, 24 h;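 active = mean inhibition across replicates of 60% or more, whatever share of single replicates reaches that level; inconclusive = some that reach 60%, reason not given; inactive = mean inhibition across replicates below 60%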
EWS-Fli block: EWS/Fli-driven NR0B1 reporter inhibitors, primary screen, A673 cells, NR0B1 luciferase, luminescence, MLPCN library; viability-normalised; inhibition, % at 12.6 µM; actives 0.67% (n = 350,000); AID 651661, 2012;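 active = mean inhibition of at least 50% after viability correction, with every replicate also passing that limit; inconclusive = mean reaches 50% but only one of two replicates passes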;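 also: firefly luciferase signal divided by Alamar Blue viability fluorescence both relative to DMSO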
MITF TRPM1 HTS: activators of MITF-driven TRPM1 promoter reporter, primary screen, cell-based, SK-MEL-5, luciferase, single point | SK-MEL-5 TRPM1-promoter luciferase, 24 h; % of positive control, neutral wells = 0 | activation, % at 12.5 µM | actives 0.75% (n = 300,000) | AID 588334, 2011;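 active = mean activation of at least 80% with every replicate also reaching 80%; inconclusive = mean reaches 80% but some replicate falls short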;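 also: 0% = neutral control wells and 100% = parthenolide positive control wells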
PAX8 inh HTS: inhibitors of PAX8-driven TPO luciferase reporter, primary screen, RMG-I cells, single concentration. SteadyGlo, 24 h. actives 1.2% (n = 360,000). AID 652154, 2013. inhibition, % at 12.6 µM;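 active = mean replicate inhibition at least 60% with every replicate also reaching 60%; inconclusive = only one of the two criteria is met; inactive = mean below 60% and not all replicates reaching 60%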;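 also: luciferase light reporting Pax8 driven TPO promoter activity; plate controls were median of neutral control wells for no effect and mitoxantrone controls for full effect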
Starred values were filed as active, the others as inactive; ? = inconclusive; · = no result given.

SMILES | Wnt act | esBAF inh | MITF TRPM1 inh | EWS-Fli block | MITF TRPM1 HTS | PAX8 inh HTS
Cc1ccc(-c2nnc(SCC(C)C)n2C)cc1 | 60.9* | 54.5* | -30.4 | · | 28.0 | ·
C[C@@H]1CN([C@H](C)CO)C(=O)c2cc(NS(C)(=O)=O)ccc2O[C@@H]1CN(C)S(=O)(=O)c1cccs1 | · | 4.2 | · | -1.0 | · | ·
NC(N)=NC(=O)c1nc(Cl)c(N2CCCCCC2)nc1N | 21.1 | 58.6* | -125.4 | 6.7 | 126.0* | -54.0
Oc1[nH]c2ccccc2c1N=Nc1ccccc1 | 28.4 | 52.4* | -21.9 | -104.8 | 20.4 | -20.2
CNC[C@@H]1Oc2ccc(NC(=O)Nc3ccc(F)cc3)cc2CC(=O)N([C@@H](C)CO)C[C@H]1C | · | 0.1 | · | -1.5 | · | -14.0
Cc1ccccc1-c1cnc2c(c1)C(=O)N([C@@H](C)CO)C[C@@H](C)[C@@H](CN(C)CC1CC1)O2 | · | -3.2 | · | -10.9 | · | ·
Fc1ccc(/C=N/NC(=S)Nc2ccc(Cl)cc2Cl)cc1 | -6.7 | · | 10.8 | 52.6* | -11.7 | -1.3
CCCCSc1nnc(-c2ccc(OC)cc2)n1C | · | 56.0* | -37.6 | · | 47.3 | ·
Cc1ccc(S(=O)(=O)N(C)C[C@@H]2Oc3ccc(NC(=O)Nc4ccc5c(c4)OCO5)cc3CC(=O)N([C@H](C)CO)C[C@@H]2C)cc1 | · | -3.4 | · | 56.1* | · | 41.5
O=C(c1ccc(Cl)s1)N1CCCC1 | -1.7 | -7.5 | 6.3 | · | -6.6 | ·
Clc1ccc2c(N/N=C/c3cccc(Br)c3)ccnc2c1 | · | · | 83.2* | · | -83.4 | 0.3
CO[C@H]1CN(C)C(=O)c2ccc(NC(=O)C3CC3)cc2OC[C@@H](C)N(Cc2nccs2)C[C@H]1C | · | -10.4 | · | -5.3 | · | -7.5
CCC(=O)N(C)C[C@@H]1Oc2cc(C3=CCCC3)ccc2S(=O)(=O)N([C@H](C)CO)C[C@H]1C | · | -1.2 | · | 10.8 | · | ·
COc1ccc(N2C(=O)c3cccc4c(N(C)CCO)ccc(c34)C2=O)cc1 | 2.8 | 42.8* | -15.5 | -54.7 | · | -18.9
Cc1nn(C(=O)c2ccc3c(c2)OCO3)c(N)c1-c1ccccc1 | 66.6* | 15.0 | -81.3 | 0.2 | 75.5 | -32.5
COc1ccc(-c2sc3ccccc3c2-c2ccc(OCCN(C)C)cc2)cc1 | -29.5 | -39.7 | 76.5* | 42.5 | -74.4 | 100.1*
O=C(C[C@@H]1CC[C@@H](NC(=O)C2CC2)[C@H](CO)O1)NC1CCC1 | · | -5.2 | · | -0.4 | · | -10.5
O=C1NC(c2ccc(Br)cc2)=N/C1=C/c1ccco1 | · | · | -91.6 | · | 97.1* | -64.4
COC(=O)CNc1c(-c2ccccc2)nc2ccc(Br)cn12 | · | 49.7* | -39.9 | · | · | -8.9
O=C(Nc1ccc(F)c([N+](=O)[O-])c1)c1ccc2c(c1)OCCO2 | 20.3 | 49.8* | -50.2 | -78.4 | 55.6 | -131.4
C[C@H](CO)N1C[C@H](C)[C@@H](CN(C)Cc2ccc(C(F)(F)F)cc2)Oc2ccc(NS(=O)(=O)c3ccccc3)cc2CC1=O | · | -5.0 | · | · | · | 76.2*
O/N=C1\CC/C(=N\O)c2nn(-c3ccccc3Cl)nc21 | · | -4.3 | 0.0 | · | -4.6 | ·
O=[N+]([O-])c1ccc(/C=N/Nc2ccnc3cc(Cl)ccc23)o1 | 11.1 | -3.4 | ? | -19.8 | -60.1 | 9.0
Cc1ccc(C)c(NC(=O)COC(=O)c2cccc3c2C(=O)c2ccccc2C3=O)c1 | -3.3 | 1.2 | 23.3 | 2.1 | -23.4 | 63.8*
C[C@@H]1CN([C@@H](C)CO)C(=O)CCCn2cc(nn2)CO[C@@H]1CN(C)C(=O)Nc1cccc(Oc2ccccn2)c1 | · | -3.2 | · | 2.1 | · | ·
SMILES | Wnt act | esBAF inh | MITF TRPM1 inh | EWS-Fli block | MITF TRPM1 HTS | PAX8 inh HTS
OC(c1cccc(Cl)c1)c1nc(-c2ccc3c(c2)OCO3)cs1 (stereo not drawn) | 9.5 | 1.6 | · | -14.9 | · | -9.9
C[C@@H]1CCCCO[C@@H](CN(C)Cc2ccccc2)[C@@H](C)CN([C@@H](C)CO)C(=O)c2cc(NC(=O)CCCN(C)C)ccc2O1 | · | -4.9 | · | -0.3 | · | -2.1
C[C@@H](NC(=O)C[C@@H]1C[C@H]2c3cc(NC(=O)c4cccnc4)ccc3O[C@H]2[C@@H](CO)O1)c1ccccc1 | · | 0.0 | · | 2.9 | · | -7.2
CCOc1ccccc1-n1c(CN2CCN(C(=O)c3ccco3)CC2)nc2ccccc2c1=O | · | · | 80.3* | · | -79.4 | ·
Cc1ccc(C(C)C)cc1NC(=O)Nc1ccc([N+](=O)[O-])cc1 | -2.3 | · | 33.8 | 35.6 | -30.0 | 62.5*
C[C@@H]1CN([C@@H](C)CO)C(=O)c2cc(/C=C/c3ccccc3)cnc2O[C@@H]1CN(C)C(=O)Nc1ccc(C(F)(F)F)cc1 | · | -0.4 | · | 51.9* | · | ·
C[C@H](CO)N1C[C@H](C)[C@@H](CN(C)C(=O)c2ccccn2)Oc2ncc(-c3ccccc3F)cc2C1=O | · | -6.5 | · | 6.4 | · | ·
CCCCC[C@@H](C)N1C[C@H](COCc2ccccc2)Oc2cc(N3CC[C@@H](N(C)C)C3)ccc2S1(=O)=O | -5.1 | · | · | 42.2 | · | 84.5*
C[C@@H]1CN([C@@H](C)CO)S(=O)(=O)c2ccc(C#Cc3ccccc3)cc2O[C@@H]1CN(C)C(=O)Nc1ccc2c(c1)OCO2 | · | -18.2 | · | 6.8 | · | 39.6
Cc1nc2cc(NC(=O)c3ccc(S(=O)(=O)N(C)c4ccccc4)cc3)ccc2o1 | 1.4 | 83.4* | -14.5 | · | 10.1 | -55.0
O=C(NCc1ccccc1)c1cc(C2CCCCN2S(=O)(=O)Cc2ccccc2)on1 (stereo not drawn) | -0.6 | 0.8 | · | 0.5 | · | 7.6
O=C(OCC(=O)N1CCCCCC1)c1cccnc1Cl | 7.7 | 36.1 | -31.2 | -4.5 | 29.1 | -89.9
CCCn1c(=O)c2ccccc2n2c(SCc3nc4ccccc4s3)nnc12 | 26.6 | 42.5* | -17.5 | · | 22.3 | ·
C[C@@H]1CN([C@@H](C)CO)S(=O)(=O)c2ccc(-c3cccc(F)c3)cc2O[C@@H]1CN(C)CC1CC1 | · | -2.9 | · | 10.0 | · | ·
Cc1sc2ncnc(Sc3ccccc3C(=O)O)c2c1C | -0.7 | · | -3.9 | 1.4 | 4.1 | 7.4
C[C@@H]1CCCCO[C@@H](CN(C)S(=O)(=O)c2ccc(F)cc2)[C@H](C)CN([C@@H](C)CO)C(=O)c2cc(NS(=O)(=O)c3ccc(F)cc3)ccc2O1 | · | 17.8 | · | 14.0 | · | 8.4
COc1ccc(Cl)c2sc(N(CCN(C)C)C(=O)CCS(=O)(=O)c3ccc(C)cc3)nc12 | -3.9 | -5.8 | 5.1 | 8.6 | -5.3 | 4.5
CCN(CC)S(=O)(=O)c1cc(NC(=O)Cn2ncc(Cl)c(Cl)c2=O)ccc1C | -23.4 | · | 85.3* | 47.5 | -82.9 | 93.0*
Nc1ccc2c(c1)Cc1cc(Cl)c(Cl)cc1-2 | 4.3 | · | -29.4 | -29.0 | 24.7 | -98.2
Nc1ccc2ccc(O)cc2c1 | 3.4 | 38.1 | 17.4 | -10.7 | -16.3 | -8.2
